From PubChem BioAssay (EPA / NIEHS) come the findings set out here.

A short description of assay [1]: BSK_3C_VCAM1: BioMAP Diversity Plus: 3C Assay for Vascular cell adhesion molecule 1 (VCAM1) Biomarker Activity (AID 2282999). The settings on record: BioMAP 3C HUVEC, VCAM1 ELISA, cytokine-stimulated; actives raise or lower the signal. The procedure, abridged: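 Human umbilical vein endothelial cells (3C system), biomarker read by ELISA 24 h after dosing; bidirectional fit against DMSO baseline. Cytotoxicity tracked by SRB total-protein staining in parallel cultures at biomarker time.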

Assay [2] can be described thus: BSK_4H_Eotaxin3: BioMAP Diversity Plus: 4H Assay for Eotaxin 3 Biomarker Activity (AID 2283000).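 For outcome: CCL26 protein level quantified by ELISA in parallel with SRB cytotoxicity check.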 Conditions: primary human endothelial cells (HUVEC); actives raise or lower the signal. In a few lines: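 ELISA quantitation of CCL26 (Eotaxin-3) protein from chemically dosed human vascular endothelial cells at 24 h; increases and decreases both scored relative to DMSO-treated baseline.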

Read-out in assay [3]: Intercellular Adhesion Molecule 1 (ICAM1), ICAM1 (gene 3383)
Description: BSK_3C_ICAM1: BioMAP Diversity Plus: 3C Assay for Intercellular Adhesion Molecule 1 (ICAM1) Biomarker Activity (AID 2283003). Conditions: primary human endothelial cells (HUVEC); actives raise or lower the signal. The procedure, abridged:
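ICAM-1 levels measured by ELISA after HUVEC cultures in the 3C system had been dosed for 24 h. Gain or loss of signal relative to DMSO was fitted in both directions.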

Assay [4] addresses human Retinoic Acid Receptor beta (RARb), RARB (gene 5915) (UniProt P10826). Description: ATG_RARb_TRANS: Attagene TRANS-FACTORIAL HepG2 Assay for human Retinoic Acid Receptor beta (AID 2283004; active = hit-call score of the fitted dose curve at least 0.9, where 1 is the maximum). In a few lines: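 Fluorescent capillary-electrophoresis detection of GAL4-UAS reporter mRNA defines the endpoint, with induction over DMSO-treated wells scored as activity. Transiently transfected human hepatoma HepG2 cells expressing exogenous NR–Gal4 proteins are exposed to test chemicals for 24 h.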

For assay [5], the target named is Retinoic acid receptor alpha (Homo sapiens) (UniProt P10276). The experiment in a line: ATG_RARa_TRANS: Attagene TRANS-FACTORIAL HepG2 Assay for human Retinoic Acid Receptor alpha (RARa) (AID 2283005; active = hit-call score of the fitted dose curve at least 0.9, where 1 is the maximum;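 for AC50: potency for increased reporter signal meaning RARa activation over DMSO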). In a few lines: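 HepG2 transiently transfected with multiplex GAL4-UAS reporter units including a human RARa–GAL4 chimera; 24 h compound exposure. Reporter mRNA quantified by RT-PCR, 6-FAM labeling and capillary electrophoresis; gain of signal versus DMSO.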

Assay [6] can be described thus: BSK_3C_Proliferation: Cell Proliferation Assessment in the BioMAP Diversity Plus: 3C Assay (AID 2283006).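 For AC50: potency may reflect either rise or fall in cell number versus DMSO.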 The settings on record: primary human endothelial cells (HUVEC). In a few lines: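 Read-out is total protein by SRB absorbance at 560 nm, taken as a proxy for relative cell number. Primary human umbilical vein endothelium cultured below confluence was dosed for 48 h, TCA-fixed and SRB-stained; curves were fitted bidirectionally versus DMSO.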

Assay [7] addresses Peroxisome proliferator-activated receptor gamma (Homo sapiens) (UniProt P37231). The experiment in a line: ATG_PPARg_TRANS: Attagene TRANS-FACTORIAL HepG2 Assay for human Peroxisome Proliferator-activated Receptor-gamma (PPARg) (AID 2283007; active = hit-call score of the fitted dose curve at least 0.9, where 1 is the maximum). The procedure, abridged: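 Liver-derived HepG2 cells expressing an exogenous NR-Gal4 chimera alongside GAL4-UAS reporter genes; 24 h exposure. Fluorescence of reporter RT-PCR products, separated by capillary electrophoresis, gives mRNA induction relative to DMSO.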

Assay [8] concerns the target Nuclear receptor subfamily 1 group I member 2 (Homo sapiens) (UniProt O75469). Description: ATG_PXR_TRANS: Attagene TRANS-FACTORIAL HepG2 Assay for human Pregnane X Receptor (PXR) (AID 2283008; active = hit-call score of the fitted dose curve at least 0.9, where 1 is the maximum). The procedure, abridged:
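Read-out is fluorescence of labelled reporter cDNA fragments separated by capillary electrophoresis after RT-PCR and HpaI digestion. Source: HepG2 cells carrying PXR-GAL4/UAS reporter constructs, treated 24 h; activity fitted upward relative to DMSO.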

Assay [9] deals with human Retinoic Acid Receptor gamma (RARg), RARG (gene 5916) (UniProt P13631). Description: ATG_RARg_TRANS: Attagene TRANS-FACTORIAL HepG2 Assay for human Retinoic Acid Receptor gamma (RARg) (AID 2283009; active = hit-call score of the fitted dose curve at least 0.9, where 1 is the maximum). In a few lines:
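Transient transfection of HepG2 with multi-reporter constructs, then 24 h chemical treatment. Total RNA isolated, reverse-transcribed, PCR-amplified, fluorescently labelled and resolved by capillary electrophoresis; activity scored as mRNA induction versus DMSO.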

The target of assay [10] is human RAR-related Orphan Receptor gamma (RORg), RORC (gene 6097) (UniProt P51449). Description: ATG_RORg_TRANS: Attagene TRANS-FACTORIAL HepG2 Assay for human RAR-related Orphan Receptor gamma (RORg) (AID 2283011; active = hit-call score of the fitted dose curve at least 0.9, where 1 is the maximum). In a few lines: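 Chimeric RORg-Gal4 transactivation in transfected HepG2; 24 h exposure; RT-PCR/capillary electrophoresis readout of reporter mRNA, DMSO baseline.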

Assay [11] addresses human Retinoid X Receptor beta (RXRb), RXRB (gene 6257) (UniProt P28702). The experiment in a line: ATG_RXRb_TRANS: Attagene TRANS-FACTORIAL HepG2 Assay for human Retinoid X Receptor beta (RXRb) (AID 2283013; active = hit-call score of the fitted dose curve at least 0.9, where 1 is the maximum). The procedure, abridged: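 Transfect HepG2 with GAL4-UAS multi-reporter constructs (chimeric NR-Gal4, TRANS format); dose compound 24 h; isolate RNA, RT-PCR, FAM primer extension, HpaI digest; quantify by capillary electrophoresis; positive direction vs DMSO.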

Read-out in assay [12]: E-selectin (Homo sapiens) (UniProt P16581)
The experiment in a line: BSK_3C_Eselectin: BioMAP Diversity Plus: 3C Assay for Eselectin Biomarker Activity (AID 2283015).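 For outcome: cell surface E-selectin protein quantified by ELISA 24 h after dosing.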 Conditions: primary human endothelial cells (HUVEC); actives raise or lower the signal. In a few lines:
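Endpoint derived by bidirectional fitting against DMSO vehicle; signal is ELISA-detected E-selectin from primary HUVEC at 24 h post-dosing, with parallel SRB staining (0.1% SRB, 560 nm) flagging cytotoxicity.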

Read-out in assay [13]: Interleukin-1 alpha (IL1a), IL1A (gene 3552)
Description: BSK_BE3C_IL1a: BioMAP Diversity Plus: BE3C Assay for Interleukin-1 alpha (IL1a) Biomarker Activity (AID 2283016). Conditions: primary human bronchial epithelial cells; actives raise or lower the signal. The procedure, abridged: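 BE3C primary human bronchial epithelium; cpd 24 h; IL-1a by ELISA; bidirectional fit vs DMSO; parallel SRB (0.1% SRB, 10% TCA fix, 560 nm) for cytotoxicity.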

Read-out in assay [14]: Monocyte Chemoattractant Protein-1 (MCP1), CCL2 (gene 6347)
The experiment in a line: BSK_3C_MCP1: BioMAP Diversity Plus: 3C Assay for Monocyte Chemoattractant Protein-1 (MCP1) Biomarker Activity (AID 2283017). The settings on record: primary human endothelial cells (HUVEC); actives raise or lower the signal. The procedure, abridged:
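Using human vascular primary endothelium, researchers measured MCP-1 by ELISA 24 h after treatment, with DMSO serving as negative control for bidirectional fitting.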

Read-out in assay [15]: Monocyte Chemoattractant Protein-1 (MCP1), CCL2 (gene 6347)
The experiment in a line: BSK_4H_MCP1: BioMAP Diversity Plus: 4H Assay for Monocyte Chemoattractant Protein-1 (MCP1) Biomarker Activity (AID 2283018). Conditions: primary human endothelial cells (HUVEC); actives raise or lower the signal. In a few lines: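 ELISA read-out of MCP-1 from human vascular endothelial primary cells taken at 24 hours after compound exposure. Activity was fitted in both directions relative to DMSO, which served as negative control.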

The target in assay [16] is human Peroxisome Proliferator-activated Receptor delta (PPARd), PPARD (gene 5467) (UniProt Q03181). Description: ATG_PPARd_TRANS: Attagene TRANS-FACTORIAL HepG2 Assay for human Peroxisome Proliferator-activated Receptor delta (PPARd) (AID 2283002; active = hit-call score of the fitted dose curve at least 0.9, where 1 is the maximum). In a few lines: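 Fluorescence from capillary electrophoresis of labelled RT-PCR reporter fragments gives the signal; DMSO sets baseline. Cells: HepG2 transiently carrying GAL4-UAS reporter units plus chimeric nuclear receptor-Gal4 proteins, exposed to chemicals for 24 h.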

For assay [17], the target named is Retinoic acid receptor RXR-alpha (Homo sapiens) (UniProt P19793). Description: ATG_RXRa_TRANS: Attagene TRANS-FACTORIAL HepG2 Assay for human Retinoid X Receptor alpha (RXRa) (AID 2283012; active = hit-call score of the fitted dose curve at least 0.9, where 1 is the maximum). In a few lines: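 Transient transfection of human HepG2 with multiple GAL4-UAS reporter constructs; 24 h compound exposure; total RNA isolated, reverse-transcribed, PCR-amplified, 6-FAM labelled, HpaI-cut, resolved by capillary electrophoresis. Positive-direction fit versus DMSO.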

The target in assay [18] is human Thyroid Receptor alpha (THRa1), THRA (gene 7067) (UniProt P10827). Description: ATG_THRa1_TRANS: Attagene TRANS-FACTORIAL HepG2 Assay for human Thyroid Receptor alpha (THRa1) (AID 2283014; active = hit-call score of the fitted dose curve at least 0.9, where 1 is the maximum). The procedure, abridged:
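Measured here is mRNA from a GAL4-UAS reporter in transfected HepG2 cells carrying a Gal4-fused receptor, 24 h post-dose. DMSO served as negative control and baseline.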

Assay [19] addresses human RAR-related Orphan Receptor beta (RORb), RORB (gene 6096) (UniProt Q92753). The experiment in a line: ATG_RORb_TRANS: Attagene TRANS-FACTORIAL HepG2 Assay for human RAR-related Orphan Receptor beta (RORb) (AID 2283010; active = hit-call score of the fitted dose curve at least 0.9, where 1 is the maximum). The procedure, abridged: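 Readout is reporter-gene mRNA induction, detected as fluorescence after RT-PCR and capillary electrophoresis, fitted for gain of signal against DMSO controls. Transiently transfected HepG2 liver cells carrying GAL4-UAS reporter constructs were treated for 24 hours.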

Assay [20] deals with human Peroxisome Proliferator-activated Receptor alpha (PPARa), PPARA (gene 5465) (UniProt Q07869). Description: ATG_PPARa_TRANS: Attagene TRANS-FACTORIAL HepG2 Assay for human Peroxisome Proliferator-activated Receptor alpha (PPARa) (AID 2283001; active = hit-call score of the fitted dose curve at least 0.9, where 1 is the maximum). In a few lines: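 HepG2 cells transiently transfected with multiplexed GAL4-UAS reporters driven by exogenous chimeric NR-Gal4 proteins; reporter mRNA measured after 24 h dosing. Read-out by RT-PCR, 6-FAM labelling, HpaI digestion and capillary electrophoresis; gain of signal versus DMSO.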

Inconclusive results are not listed. Activity calls are given as the source filed them. Rule for the calls, unless noted: active = hit-call score of the fitted dose curve at least 0.9, where 1 is the maximum; inactive = score below 0.9.

Chain of human Retinoid X Receptor beta (RXRb), RXRB (gene 6257) (P28702 whole entry, looked up, the tested form may be a part): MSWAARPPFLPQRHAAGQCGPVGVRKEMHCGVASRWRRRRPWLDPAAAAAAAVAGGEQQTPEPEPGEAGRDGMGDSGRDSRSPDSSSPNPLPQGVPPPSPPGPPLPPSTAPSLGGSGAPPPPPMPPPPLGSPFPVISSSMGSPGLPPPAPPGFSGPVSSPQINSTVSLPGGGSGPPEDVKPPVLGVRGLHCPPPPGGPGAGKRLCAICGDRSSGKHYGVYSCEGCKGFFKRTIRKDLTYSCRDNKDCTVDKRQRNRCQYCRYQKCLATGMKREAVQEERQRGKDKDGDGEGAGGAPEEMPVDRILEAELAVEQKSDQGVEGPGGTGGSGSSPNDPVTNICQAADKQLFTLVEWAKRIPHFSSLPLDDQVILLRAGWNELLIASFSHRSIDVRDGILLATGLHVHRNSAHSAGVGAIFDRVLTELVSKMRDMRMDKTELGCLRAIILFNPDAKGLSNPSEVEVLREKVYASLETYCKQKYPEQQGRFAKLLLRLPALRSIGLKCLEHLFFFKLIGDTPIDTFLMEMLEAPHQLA
Chain of human RAR-related Orphan Receptor beta (RORb), RORB (gene 6096) (Q92753 whole entry, looked up, the tested form may be a part): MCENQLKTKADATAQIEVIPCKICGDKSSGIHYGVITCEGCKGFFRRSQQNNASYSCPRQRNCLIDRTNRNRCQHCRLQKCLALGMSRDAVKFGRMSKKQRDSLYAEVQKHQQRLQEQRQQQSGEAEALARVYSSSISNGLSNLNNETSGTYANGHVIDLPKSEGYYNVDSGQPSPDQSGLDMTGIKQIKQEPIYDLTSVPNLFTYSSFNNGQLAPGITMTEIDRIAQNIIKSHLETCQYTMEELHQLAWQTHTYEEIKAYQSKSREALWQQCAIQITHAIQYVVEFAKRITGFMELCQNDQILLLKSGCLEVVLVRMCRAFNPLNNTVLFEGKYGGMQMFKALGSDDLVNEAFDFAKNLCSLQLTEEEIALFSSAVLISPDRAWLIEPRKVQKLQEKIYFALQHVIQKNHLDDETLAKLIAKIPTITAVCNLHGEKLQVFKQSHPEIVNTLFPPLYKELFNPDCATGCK
Chain of human Retinoic Acid Receptor gamma (RARg), RARG (gene 5916) (P13631 whole entry, looked up): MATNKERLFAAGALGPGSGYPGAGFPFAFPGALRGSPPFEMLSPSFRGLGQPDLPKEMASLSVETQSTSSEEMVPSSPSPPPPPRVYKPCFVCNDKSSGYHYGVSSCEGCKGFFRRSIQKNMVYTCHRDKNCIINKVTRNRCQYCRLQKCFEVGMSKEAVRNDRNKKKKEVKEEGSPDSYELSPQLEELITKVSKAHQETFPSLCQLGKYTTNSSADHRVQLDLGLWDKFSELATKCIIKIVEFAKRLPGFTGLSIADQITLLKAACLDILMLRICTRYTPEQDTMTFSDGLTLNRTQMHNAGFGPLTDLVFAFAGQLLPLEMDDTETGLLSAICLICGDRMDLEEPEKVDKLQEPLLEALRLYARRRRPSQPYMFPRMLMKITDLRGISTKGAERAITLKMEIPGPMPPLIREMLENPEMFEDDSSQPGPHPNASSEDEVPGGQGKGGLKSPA
Chain of human Thyroid Receptor alpha (THRa1), THRA (gene 7067) (P10827 whole entry, looked up, the tested form may be a part): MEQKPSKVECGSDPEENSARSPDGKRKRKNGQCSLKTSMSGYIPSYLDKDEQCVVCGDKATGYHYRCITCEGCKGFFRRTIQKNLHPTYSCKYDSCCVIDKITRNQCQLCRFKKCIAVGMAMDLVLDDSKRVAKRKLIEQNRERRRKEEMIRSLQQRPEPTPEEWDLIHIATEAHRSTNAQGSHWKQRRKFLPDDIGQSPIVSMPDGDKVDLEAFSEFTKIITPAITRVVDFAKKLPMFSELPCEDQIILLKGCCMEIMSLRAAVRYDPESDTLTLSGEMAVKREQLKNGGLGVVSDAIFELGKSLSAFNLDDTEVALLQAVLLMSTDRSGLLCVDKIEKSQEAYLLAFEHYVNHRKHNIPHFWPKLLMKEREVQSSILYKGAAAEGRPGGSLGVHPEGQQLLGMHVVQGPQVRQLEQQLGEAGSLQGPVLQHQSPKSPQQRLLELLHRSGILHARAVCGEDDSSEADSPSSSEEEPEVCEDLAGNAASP
Chain of E-selectin (Homo sapiens) (P16581 whole entry, looked up): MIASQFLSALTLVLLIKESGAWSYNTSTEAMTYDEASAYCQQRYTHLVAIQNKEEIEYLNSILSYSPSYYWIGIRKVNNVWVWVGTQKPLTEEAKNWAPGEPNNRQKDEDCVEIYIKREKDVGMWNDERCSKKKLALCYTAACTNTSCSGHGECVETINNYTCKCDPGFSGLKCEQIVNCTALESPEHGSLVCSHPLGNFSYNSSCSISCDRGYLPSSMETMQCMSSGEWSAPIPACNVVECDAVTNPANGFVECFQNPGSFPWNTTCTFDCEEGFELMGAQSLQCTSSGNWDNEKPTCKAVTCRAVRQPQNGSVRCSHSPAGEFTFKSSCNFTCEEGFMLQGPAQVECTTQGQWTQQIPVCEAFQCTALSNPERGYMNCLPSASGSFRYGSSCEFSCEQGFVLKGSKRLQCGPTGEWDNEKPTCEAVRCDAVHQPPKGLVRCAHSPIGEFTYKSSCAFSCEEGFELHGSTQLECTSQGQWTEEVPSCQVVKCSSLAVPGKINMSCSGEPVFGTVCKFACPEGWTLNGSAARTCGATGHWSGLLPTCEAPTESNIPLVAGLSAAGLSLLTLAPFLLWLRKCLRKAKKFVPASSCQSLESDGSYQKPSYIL
Chain of human Retinoic Acid Receptor beta (RARb), RARB (gene 5915) (P10826 whole entry, looked up, the tested form may be a part): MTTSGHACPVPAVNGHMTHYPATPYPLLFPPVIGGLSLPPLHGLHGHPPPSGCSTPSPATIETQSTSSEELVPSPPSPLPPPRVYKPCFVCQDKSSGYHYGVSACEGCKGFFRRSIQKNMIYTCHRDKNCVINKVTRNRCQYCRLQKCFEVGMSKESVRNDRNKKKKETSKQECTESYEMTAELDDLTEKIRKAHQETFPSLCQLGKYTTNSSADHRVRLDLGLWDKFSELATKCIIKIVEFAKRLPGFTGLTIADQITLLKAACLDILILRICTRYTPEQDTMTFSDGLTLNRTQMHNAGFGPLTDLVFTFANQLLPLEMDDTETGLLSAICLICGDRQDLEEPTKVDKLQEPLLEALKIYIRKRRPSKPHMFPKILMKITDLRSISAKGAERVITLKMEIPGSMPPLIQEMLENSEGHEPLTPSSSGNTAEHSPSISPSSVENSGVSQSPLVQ
Chain of Nuclear receptor subfamily 1 group I member 2 (Homo sapiens) (O75469 whole entry, looked up, the tested form may be a part): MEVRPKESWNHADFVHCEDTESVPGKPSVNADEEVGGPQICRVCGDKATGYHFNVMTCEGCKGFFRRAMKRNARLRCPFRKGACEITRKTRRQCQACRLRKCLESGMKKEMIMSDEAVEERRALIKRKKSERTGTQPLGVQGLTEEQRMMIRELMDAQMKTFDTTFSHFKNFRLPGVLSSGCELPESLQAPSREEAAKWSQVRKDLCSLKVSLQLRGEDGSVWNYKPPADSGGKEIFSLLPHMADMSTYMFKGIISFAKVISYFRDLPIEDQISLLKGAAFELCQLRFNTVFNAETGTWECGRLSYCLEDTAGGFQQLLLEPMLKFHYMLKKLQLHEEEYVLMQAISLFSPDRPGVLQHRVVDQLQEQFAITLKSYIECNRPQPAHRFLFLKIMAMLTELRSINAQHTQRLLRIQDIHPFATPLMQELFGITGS
Chain of Peroxisome proliferator-activated receptor gamma (Homo sapiens) (P37231 whole entry, looked up, the tested form may be a part): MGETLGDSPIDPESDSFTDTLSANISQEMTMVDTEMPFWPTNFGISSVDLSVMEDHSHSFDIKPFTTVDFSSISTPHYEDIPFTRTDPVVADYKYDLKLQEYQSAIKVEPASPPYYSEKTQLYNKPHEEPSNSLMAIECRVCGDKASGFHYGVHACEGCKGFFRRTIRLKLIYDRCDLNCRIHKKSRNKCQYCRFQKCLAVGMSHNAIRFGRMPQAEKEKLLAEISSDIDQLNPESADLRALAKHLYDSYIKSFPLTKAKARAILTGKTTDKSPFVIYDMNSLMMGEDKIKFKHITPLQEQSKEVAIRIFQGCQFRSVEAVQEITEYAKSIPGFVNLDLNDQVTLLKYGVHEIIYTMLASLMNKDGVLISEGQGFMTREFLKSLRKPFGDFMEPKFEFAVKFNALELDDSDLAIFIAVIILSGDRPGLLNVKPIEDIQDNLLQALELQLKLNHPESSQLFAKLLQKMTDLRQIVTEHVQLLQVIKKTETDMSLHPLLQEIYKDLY
Chain of human RAR-related Orphan Receptor gamma (RORg), RORC (gene 6097) (P51449 whole entry, looked up, the tested form may be a part): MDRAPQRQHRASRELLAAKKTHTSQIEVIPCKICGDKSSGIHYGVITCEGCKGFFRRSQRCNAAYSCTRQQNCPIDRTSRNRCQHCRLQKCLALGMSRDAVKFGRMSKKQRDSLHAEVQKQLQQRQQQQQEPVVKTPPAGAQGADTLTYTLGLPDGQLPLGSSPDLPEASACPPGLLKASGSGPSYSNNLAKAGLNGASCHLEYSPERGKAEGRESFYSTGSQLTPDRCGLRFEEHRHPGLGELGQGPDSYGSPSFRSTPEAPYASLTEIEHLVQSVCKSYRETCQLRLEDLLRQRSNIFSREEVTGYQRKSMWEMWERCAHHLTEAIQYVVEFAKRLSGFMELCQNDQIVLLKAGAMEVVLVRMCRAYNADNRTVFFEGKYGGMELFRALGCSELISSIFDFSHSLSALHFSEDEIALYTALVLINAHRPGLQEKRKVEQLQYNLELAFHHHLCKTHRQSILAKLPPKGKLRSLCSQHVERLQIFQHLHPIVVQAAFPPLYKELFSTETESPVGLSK
Chain of Retinoic acid receptor RXR-alpha (Homo sapiens) (P19793 whole entry, looked up, the tested form may be a part): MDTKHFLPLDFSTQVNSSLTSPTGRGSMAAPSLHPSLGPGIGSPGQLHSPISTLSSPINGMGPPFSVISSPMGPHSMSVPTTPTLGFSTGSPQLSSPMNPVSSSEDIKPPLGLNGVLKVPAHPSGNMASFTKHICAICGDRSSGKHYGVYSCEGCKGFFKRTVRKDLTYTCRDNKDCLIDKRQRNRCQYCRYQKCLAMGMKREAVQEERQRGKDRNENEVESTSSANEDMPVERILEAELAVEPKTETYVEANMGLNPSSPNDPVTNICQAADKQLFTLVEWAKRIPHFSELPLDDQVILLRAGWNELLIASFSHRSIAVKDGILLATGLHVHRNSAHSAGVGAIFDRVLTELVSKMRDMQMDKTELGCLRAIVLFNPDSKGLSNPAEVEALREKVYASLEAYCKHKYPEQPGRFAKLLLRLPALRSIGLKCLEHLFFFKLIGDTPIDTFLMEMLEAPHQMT

In general, AC50 refers to the concentration at which the activity in the assay is half-maximal. In the case of `CCNP(=S)(OC)O/C(C)=C/C(=O)OC(C)C` (stereo not drawn), the outcome in assay [1], in assay [2], in [3], in [4], in [6] and in assay [8] was inactive. The result in [9], in assay [10], in [11], in [12], in assay [13] and in [14] was inactive. The result in [15] was inactive. Moreover, the AC50 in assay [5] is 22.1 µM (active); in assay [7], 29.6 µM (active).

As to `CC(C)Nc1nc(Cl)nc(NC(C)C)n1`, the outcome in assay [1], in [2], in [16], in assay [3], in [6] and in assay [7] was inactive. Also, the molecule was called inactive in assay [8], in assay [17], in assay [11], in [18], in assay [12] and in assay [13]. The outcome in assay [14] and in assay [15] was inactive.

Take `CC(C)NC(=O)N1CC(=O)N(c2cc(Cl)cc(Cl)c2)C1=O`: the outcome in assay [1], in [2], in [3], in [6], in [17] and in assay [14] was inactive. In [15], the outcome was inactive. In addition, the AC50 was 23.4 µM (active) in assay [7] and 10.6 µM (active) in assay [8].

Regarding `CC1(C)C(C=C(Cl)Cl)C1C(=O)OC(C#N)c1cccc(Oc2ccccc2)c1` (stereo not drawn), the result in assay [1], in assay [2], in assay [3], in assay [4], in assay [5] and in assay [9] was inactive. Besides, the molecule was called inactive in [19], in assay [10], in assay [17], in [11], in assay [12] and in assay [14]. The values for the AC50 in assay [7], in assay [8] and in assay [15] were 17.9 µM (active), 9.82 µM (active) and 9.17 µM (active), respectively.

Take `CCCC(=NOCC)C1=C(O)CC(CC(C)SCC)CC1=O` (stereo not drawn): the result in assay [1], in assay [2], in assay [16], in assay [3], in assay [4] and in [5] was inactive. The result in assay [6], in [7], in assay [8], in assay [9], in [19] and in assay [17] was inactive. Besides, the outcome in assay [12], in assay [13], in assay [14] and in assay [15] was inactive.

Take `Cc1c(COC(=O)[C@@H]2[C@H](/C=C(\Cl)C(F)(F)F)C2(C)C)cccc1-c1ccccc1`: the outcome in [1], in assay [2], in [16], in [3], in [4] and in assay [5] was inactive. Moreover, the molecule was called inactive in assay [7], in [8], in assay [9], in assay [19], in assay [10] and in assay [17]. For the same molecule, the result in assay [11], in assay [18], in assay [12], in assay [13], in assay [14] and in [15] was inactive. Besides, in [6], the AC50 is 12.7 µM (active).

For `COCC(C)N(C(=O)CCl)c1c(C)csc1C` (stereo not drawn), the result in assay [1], in [2], in [20], in assay [3], in [6] and in assay [8] was inactive. Moreover, the molecule was classed as inactive in assay [10], in assay [18], in [12], in assay [14] and in [15]. The AC50 in [7] was 3.79 µM (active).

As for `CO/N=C(/C1=NOCCO1)c1ccccc1Oc1ncnc(Oc2ccccc2Cl)c1F`, the outcome in [1], in [16], in [3], in [7], in assay [8] and in assay [10] was inactive. Besides, the result in assay [11], in assay [18] and in assay [13] was inactive. Besides, the AC50 in assay [2] was 27.8 µM (active); in assay [6] it was 17.4 µM (active); in [12], 6.21 µM (active); in [14] it was 20.1 µM (active).

As for `O=C(O)c1c(Cl)ccc2cc(Cl)cnc12`, the outcome in assay [1], in [2], in assay [20], in assay [3], in assay [6] and in [7] was inactive. The outcome in assay [18], in assay [12], in assay [14] and in assay [15] was inactive.
